Bioassay records as filed in PubChem BioAssay.
Most compounds without a hit are left out; they make up all but 3.1% or so of the library.
p53ts 32C tox: kills p53ts cells at the permissive temperature; H1299-p53A138V at 32C, ATP luminescence viability, 24 h; Potency, µM (highest dose often 46.1 µM), hits mostly cytotoxic; hit rate 0.93% among 130,000; AID 924; note: nearly all actives have a fitted effect of over 55% in size
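H1299-p53 A138V cells (temperature-sensitive p53) exposed 24 h to up to 46 uM compound at 32C, where p53 is wild-type in conformation. Viability read as ATP luminescence and normalised to DMSO and 100 uM tamoxifen. AC50 fitted with the Hill equation.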
Peg3 imprint: inducers of genomic imprint erasure in mouse ES cells | Potency, µM (top dose mostly 60.7 µM), hits mostly activators | hit rate 0.02% among 110,000 | mouse ES Peg3-LacZ reporter, beta-gal luminescence, 40 h
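Readout: BetaGlo luminescence (5 min, room temp) for LacZ from the normally silent maternal Peg3 allele in female Peg3LacZ-Neo ES cells. Cells 300/well, 40 h, 37C, 5% CO2. Data normalized per plate to negative controls.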
IkB sig inh: suppresses IkB signaling in ABC-DLBCL reporter cells; ABC-DLBCL IkBa-CBG/CBR dual luciferase ratio, 4 h; response scale: scaled: untreated 0%, proteasome inhibitor 100%; Potency, µM (top dose mostly 57.1 µM); hit rate 0.04% among 110,000; active = well fitted curve in the direction sought with a large enough effect in the signal ratio, not every such curve was filed as active; inconclusive = small, poorly fitted or top-dose-only effect, or a change in a side signal; the % refers to the signal ratio;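 note: the direction sought is a rising ratio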
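In this assay, an IκBα–CBG68 fusion accumulates when IKK-driven degradation is blocked; native CBR normalizes for cell number. OCI-Ly3 cells were treated 4 h with compound and doxycycline, then green and red light read after Chroma-Glo addition.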
p53ts 39C kill: cytotoxicity in p53ts cells at nonpermissive temperature; hit rate 1.5% among 130,000; AID 902; H1299-p53A138V viability at 39C, ATP luminescence, 24 h; Potency, µM (top dose mostly 46.1 µM), actives largely listed as cytotoxic; note: nearly all actives have a fitted effect of over 55% in size
TSHR agonist: TSH receptor (human) agonism; HEK293-CNG-TSHR cells (CNG channel as cAMP sensor), membrane potential dye, cAMP; Potency, µM (highest dose often 57.1 µM), hits mostly activators; hit rate 0.48% among 73,000; AID 926; active = well fitted activation curve with a large enough effect in the main read-out, with a control signal flat, not every such curve was filed as active; inconclusive = small, poorly fitted or top-dose-only effect, or a change in a side signal; inactive = no such curve, though single readings can be large or run the other way; reference of the percent scale not stated here;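 note: the control signal comes from parental cells without the receptor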
Target sequence (P16473 whole entry, looked up): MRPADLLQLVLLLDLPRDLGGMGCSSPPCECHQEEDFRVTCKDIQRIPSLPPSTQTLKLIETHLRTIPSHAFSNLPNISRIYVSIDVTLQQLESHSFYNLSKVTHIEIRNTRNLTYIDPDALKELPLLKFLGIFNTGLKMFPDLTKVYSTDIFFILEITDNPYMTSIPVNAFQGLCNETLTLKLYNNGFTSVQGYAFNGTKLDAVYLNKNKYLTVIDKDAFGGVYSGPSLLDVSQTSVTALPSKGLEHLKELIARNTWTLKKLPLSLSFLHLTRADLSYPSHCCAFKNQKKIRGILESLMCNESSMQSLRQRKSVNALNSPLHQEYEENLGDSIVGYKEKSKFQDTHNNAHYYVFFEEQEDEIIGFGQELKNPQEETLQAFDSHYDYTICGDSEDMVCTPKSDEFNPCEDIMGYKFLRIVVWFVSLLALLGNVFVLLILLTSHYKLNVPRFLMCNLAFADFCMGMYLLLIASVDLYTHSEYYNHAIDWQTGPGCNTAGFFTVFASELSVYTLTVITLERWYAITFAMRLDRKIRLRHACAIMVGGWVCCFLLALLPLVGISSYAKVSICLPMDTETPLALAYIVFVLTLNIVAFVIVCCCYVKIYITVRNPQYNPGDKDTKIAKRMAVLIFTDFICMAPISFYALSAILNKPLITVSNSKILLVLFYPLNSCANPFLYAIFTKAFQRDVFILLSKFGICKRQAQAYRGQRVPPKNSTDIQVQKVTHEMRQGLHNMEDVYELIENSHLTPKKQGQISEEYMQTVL
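cAMP rise detected as CNG-channel membrane depolarization by fluorescent dye (emission 590 nm), 30 min after compound, following 60 min dye loading containing 100 uM RO 20-1724 at room temperature. Cells: TSHR/CNG HEK 293, with parental CNG HEK 293 as control.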
HEK293 cAMP ctrl: parental HEK293 cAMP activation (counter-screen); AID 938; parental HEK293 CNG cAMP sensor, membrane potential fluorescence; Potency, µM (highest dose often 57.1 µM), most hits filed as activators; hit rate 2.5% among 73,000; note: nearly all actives have a fitted effect of over 55% in size
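Parental HEK 293 cells stably expressing a modified CNG channel (no TSHR) report cAMP rise as membrane depolarization. Membrane potential dye with 100 uM RO 20-1724 was loaded for 60 min at room temperature, then compound added for 30 min; fluorescence read at 590 nm.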
Large screens that a line does not name were inactive. Unless noted, calls come from the whole dose curve; as a rule, active = well fitted curve in the direction sought with a large enough effect; inconclusive = small, poorly fitted or top-dose-only effect, or another doubt; inactive = no such curve, though single readings can be large; an effect the other way counts as inactive or inconclusive.

O=c1cnc2cnc(Oc3ccccc3)nc2n1C1CC1	Peg3 imprint inconclusive
CCOc1ccc(-c2nnc(-c3ccco3)o2)cc1OCC	none
O=C(Nc1ccc(-c2nc3ccccc3[nH]2)cc1)C1CCCO1 (stereo not drawn)	p53ts 32C tox 2.5µM, IkB sig inh inconclusive, p53ts 39C kill 4µM
CCOC(=O)c1sc(NC(=O)/C=C/c2ccc(OCC)cc2)c(C(=O)OCC)c1C	none (no result: TSHR agonist, HEK293 cAMP ctrl)
O=C(Cn1nnc(-c2ccc3c(c2)OCO3)n1)N1CCOCC1	none
Cc1cccc(N2CCN(C(=O)c3ccc(NC(=O)c4nsc5ccccc45)cc3)CC2)c1C	p53ts 32C tox inconclusive, IkB sig inh inconclusive, p53ts 39C kill inconclusive (no result: TSHR agonist, HEK293 cAMP ctrl)
COc1cc(/C=C(\C#N)c2nc3ccc(C)cc3[nH]2)ccc1OCc1ccc(C)cc1	p53ts 32C tox 15.8µM, IkB sig inh inconclusive, p53ts 39C kill 3.98µM (no result: TSHR agonist, HEK293 cAMP ctrl)
CCCC(O)(CCN1CCOCC1)c1ccc(Br)cc1 (stereo not drawn)	p53ts 32C tox inconclusive, TSHR agonist inconclusive, HEK293 cAMP ctrl inconclusive
CN(C)c1ccc(C(=O)Nc2nc3c(s2)CCCC3)cc1	p53ts 32C tox inconclusive, IkB sig inh inconclusive, p53ts 39C kill inconclusive
O=C(c1ccco1)N1CCC2(CC1)CN(Cc1cc(C(F)(F)F)cc(C(F)(F)F)c1)C2	TSHR agonist inconclusive, HEK293 cAMP ctrl 16µM (no result: Peg3 imprint)
N#Cc1ccccc1-c1ccc2ncnc(NCc3cccs3)c2c1	TSHR agonist inconclusive, HEK293 cAMP ctrl 16µM
O=c1c2oc3ccccc3c2n(Cc2cccc(F)c2)c(=O)n1Cc1ccc2c(c1)OCO2	IkB sig inh inconclusive (no result: TSHR agonist, HEK293 cAMP ctrl)
Cc1cccc(-n2ncc3c(N4CCN(c5ccccc5)CC4)ncnc32)c1	none (no result: TSHR agonist, HEK293 cAMP ctrl)
Nc1ncnc2c1ncn2CCCCC(=O)O	none
CC1CCc2c(sc3nc(-c4cc5cc(Br)ccc5oc4=O)[nH]c(=O)c23)C1 (stereo not drawn)	none (no result: TSHR agonist, HEK293 cAMP ctrl)
CCn1cc(/C=C(\NC(=O)c2ccc(C)cc2)C(=O)NCCCn2ccnc2)c2ccccc21	none (no result: TSHR agonist, HEK293 cAMP ctrl)
CCOC(=O)NC(=O)CSc1nnc(C)s1	none
Cc1cc(CNC(=O)[C@@H]2C[C@H]2[C@@H](NP(=O)(c2ccccc2)c2ccccc2)c2ccccc2)nn1C	none (no result: IkB sig inh)
COc1ccccc1N1CCN(c2ncnc3c2cnn3-c2cc(Cl)ccc2C)CC1	p53ts 32C tox inconclusive, IkB sig inh inconclusive, p53ts 39C kill 12.6µM (no result: TSHR agonist, HEK293 cAMP ctrl)
O=C(CSc1nnc(NC(=O)NC2CCCCC2)s1)Nc1ccccc1F	p53ts 32C tox 10µM, p53ts 39C kill 10µM (no result: TSHR agonist, HEK293 cAMP ctrl)
Cc1cccc(-c2noc(CN(C(=O)COc3ccc(C(C)C)cc3)C(C)C)n2)c1	IkB sig inh inconclusive (no result: TSHR agonist, HEK293 cAMP ctrl)
Cn1cccc1C(=O)N1CCC[C@@]2(CCN(Cc3cc(C(F)(F)F)cc(C(F)(F)F)c3)C2)C1	TSHR agonist inconclusive, HEK293 cAMP ctrl 13µM (no result: Peg3 imprint)
COC(=O)c1cc2occc2n1CC(=O)Nc1cccc(SC)c1	none (no result: TSHR agonist, HEK293 cAMP ctrl)
COc1ccccc1NC(=O)CSc1nnc(NC(=O)NC2CCCCC2)s1	p53ts 32C tox inconclusive, IkB sig inh inconclusive, p53ts 39C kill 7.94µM (no result: TSHR agonist, HEK293 cAMP ctrl)
Cc1ccc2nc(-c3ccc(NC(=O)C(F)(F)F)cc3)sc2c1	p53ts 32C tox 3.16µM, p53ts 39C kill 1.58µM (no result: TSHR agonist, HEK293 cAMP ctrl)
COCCn1c(SCc2csc(-c3ccccc3)n2)nc2ccccc21	IkB sig inh inconclusive, TSHR agonist inconclusive, HEK293 cAMP ctrl 31.6µM
CCOc1ccc(-c2ccc(CO)o2)cc1N	p53ts 32C tox 15.8µM, p53ts 39C kill inconclusive (no result: TSHR agonist, HEK293 cAMP ctrl)
Cc1nn(CCC(=O)N2CCN(c3ccccc3)CC2)c(C)c1S(=O)(=O)N1CCCC1	Peg3 imprint inconclusive (no result: TSHR agonist, HEK293 cAMP ctrl)
Cc1cccc(-n2ncc3c(N4CCCC4)ncnc32)c1	p53ts 32C tox 3.16µM, p53ts 39C kill 5.01µM
COc1ccc(CN2C(=O)[C@@H]3C(c4ccccc4Cl)=NO[C@@H]3C2=O)cc1	none (no result: TSHR agonist)
CCOC(=O)c1oc2ccc(Br)cc2c1CSc1nnc(C)s1	TSHR agonist inconclusive, HEK293 cAMP ctrl 31.6µM
O=C(c1ccco1)c1nnn(Cc2ccccc2)c1-c1ccccc1	IkB sig inh inconclusive, TSHR agonist inconclusive, HEK293 cAMP ctrl 32µM
CN(c1ccccc1)c1nc(-n2ccnc2)nc(-n2ccnc2)n1	none (no result: TSHR agonist)
